Inconclusive results are not listed. Activity calls are given as the source filed them. The call rests on the fitted dose curve; in most records, active means well fitted inhibition curve with a large enough effect; inconclusive means small, poorly fitted or top-dose-only effect; inactive means flat fitted curve, though single readings scatter.
What follows are compounds tested on HB3 (assay: qHTS profiling for inhibitors of Plasmodium falciparum proliferation (AID 504749; further: nearly all actives have a fitted effect of over 60% in size)). Conditions: P. falciparum in erythrocytes, SYBR Green DNA, 72 h; series mostly up to 28.7 µM.
Procedure, shortened: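 Infected RBCs, 0.3% parasitemia/2.5% Hct final; cpd 72 h, 37 C, 5% CO2; lysis buffer with saponin/triton/SYBR Green I, o/n RT dark; FI 485/535; norm. to artemisinin (0.29 uM) and DMSO.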
Potency means the concentration at half of the fitted maximal effect.

Potency, inactive:
CCCCCCCCCCCCCCCC(=O)OC[C@H](O)[C@H]1OC[C@@H](O)[C@@H]1O, C[C@H]1OC(OC2C(O)[C@@H](O)C(OC3C(O)[C@@H](O)C(O)O[C@@H]3CO)O[C@@H]2CO)[C@H](O)C(O)C1N[C@H]1C=C(CO)[C@@H](O)[C@H](O)C1O (some centres not stated), CCN(CC)CC(=O)Nc1c(C)cc(C)cc1C, CC(=O)N[C@H]1[C@H](O[C@@H]2c3ccc(c(Cl)c3)Oc3cc4cc(c3O[C@@H]3O[C@H](CO)[C@@H](O)[C@H](O)C3C)Oc3ccc(cc3Cl)C[C@H]3NC(=O)[C@@H](N)c5ccc(O)c(c5)Oc5cc(O)cc(c5)[C@H](NC3=O)C(=O)N[C@H]4C(=O)N[C@H]3C(=O)N[C@@H]2C(=O)N[C@@H](C(=O)O)c2cc(O)cc(O[C@H]4O[C@H](CO)[C@@H](O)C(O)[C@@H]4O)c2-c2cc3ccc2O)O[C@H](CO)[C@@H](O)[C@@H]1O (some centres not stated), NC(=O)c1ncn(C2OC(CO)C(O)C2O)c1N (configuration not stated), CC1(Cn2ccnn2)[C@H](C(=O)O)N2C(=O)C[C@H]2S1(=O)=O (some centres not stated), CN(C)CC/C=C1\c2ccccc2COc2ccc(CC(=O)O)cc21, CCCC(=O)O[C@]1(C(=O)COC(C)=O)CC[C@H]2C3C[C@H](F)C4=CC(=O)C=CC4(C)[C@@]3(F)[C@@H](O)CC21C (some centres not stated), OCCN1CC(O)C(O)C(O)C1CO (configuration not stated), CC(CCC(=O)O)C1CCC2C3C(=O)C[C@@H]4CC(=O)CC[C@@]4(C)C3CC(=O)[C@]12C (some centres not stated), O=C(OC[C@@H]1O[C@@](O)(COC(=O)c2cccnc2)[C@H](OC(=O)c2cccnc2)[C@H]1OC(=O)c1cccnc1)c1cccnc1, O=[N+]([O-])O[C@H]1CO[C@H]2[C@@H]1OC[C@H]2O, COc1cccc(OC)c1C(=O)NC1C(=O)N2C1SC(C)(C)C2C(=O)O (configuration not stated), NC[C@@H]1O[C@H](OC2[C@@H](CO)O[C@@H](OC3[C@H](O)[C@H](N)C[C@H](N)[C@H]3OC3O[C@H](CO)[C@@H](O)[C@H](O)[C@@H]3N)[C@H]2O)C(N)[C@H](O)[C@@H]1O (some centres not stated), Cc1ccc(S(=O)(=O)NC(=O)NC(C)Cc2ccccc2)cc1 (configuration not stated), OCCOC[C@H]1O[C@H](OCCO)[C@H](OCCO)[C@@H](OCCO)[C@@H]1OCCO (tested in a mixture with another compound), C[S+](C)CC[C@H](N)C(=O)O, CC[C@@H]1/C=C(\C)C[C@H](C)C[C@H](OC)[C@H]2O[C@@](O)(C(=O)C(=O)N3CCCC[C@H]3C(=O)O[C@H](/C(C)=C/[C@@H]3CC[C@H](Cl)[C@H](OC)C3)[C@H](C)[C@@H](O)CC1=O)[C@H](C)C[C@@H]2OC, NC(=O)C1CC2(NC(=O)NC2=O)c2cc(F)ccc2O1 (configuration not stated), CN1[C@@H]2CC[C@@H]1CC(OC(=O)[C@H](CO)c1ccccc1)C2 (some centres not stated), CCCCCCCCCCCC(=O)OCC(O)C1OCC(O)C1O (configuration not stated), C/C1=C2/[N-]C(C(CC(N)=O)[C@@]2(C)CCC(=O)NCC(C)OP(=O)([O-])O[C@H]2[C@@H](O)[C@@H](n3cnc4cc(C)c(C)cc43)O[C@@H]2CO)[C@]2(C)N=C(/C(C)=C3N=C(/C=C4N=C1C(CCC(N)=O)C\4(C)C)[C@@H](CCC(N)=O)[C@]\3(C)CC(N)=O)[C@@H](CCC(N)=O)[C@]2(C)CC(N)=O.CC(=O)O.[Co] (some centres not stated)

Potency, active:
CCCCC(=O)OCC(=O)[C@]1(O)Cc2c(O)c3c(c(O)c2[C@H](OC2CC(NC(=O)C(F)(F)F)C(O)C(C)O2)C1)C(=O)c1c(OC)cccc1C3=O (some centres not stated) 2510 nM, C[C@H]1[C@@H](OC(=O)CCC(=O)O)OC2OC3(C)CC[C@H]4[C@H](C)CC[C@@H]1[C@@]24OO3 (some centres not stated) 5 nM, COc1cc2c(cc1O)CCN[C@@]21CS[C@H]2c3c(OC(C)=O)c(C)c4c(c3C(COC1=O)N1C2C2c3c(cc(C)c(OC)c3O)CC([C@@H]1O)N2C)OCO4 (some centres not stated) 0.3 nM, C[n+]1c2cc(N)ccc2cc2ccc(N)cc21 447 nM, CC[C@@]1(O)C[C@H](O[C@H]2C[C@@H](N(C)C)[C@@H](O[C@H]3C[C@@H](O)[C@@H](O[C@H]4CCC(=O)[C@@H](C)O4)[C@@H](C)O3)[C@@H](C)O2)c2c(cc3c(c2O)C(=O)c2c(O)cccc2C3=O)[C@H]1C(=O)OC 141 nM

Reference: PubChem BioAssay (NCATS)
